Assay outcomes as filed in PubChem.
Only a selection was taken, and hits are over-represented in it overall.
Sm TGR block – blocks Schistosoma mansoni thioredoxin glutathione reductase | Potency, µM (highest dose often 114 µM), hits mostly inhibitors | AID 485364 | purified TGR, DTNB reduction, TNB absorbance 405 nm | actives 3% (n = 360,000) | Q962Y6; further: nearly all actives have a fitted effect of over 60% in size
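First, TGR (20 nM dispensed) and NADPH were mixed with compound. Second, a 15 min room-temperature incubation followed. Third, further NADPH and then DTNB were added to start the reaction. Finally, TNB absorbance was monitored kinetically.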
TbPYK inhibitor – inhibitors of Trypanosoma brucei pyruvate kinase. Potency, µM (series often up to 76.8 µM), hits mostly inhibitors. Q57TT1. TbPYK enzyme, Kinase-Glo Plus ATP luminescence, 45 min. actives 0.12% (n = 410,000); further: nearly all actives have a fitted effect of over 50% in size
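Screened from lowest to highest concentration, compounds were pinned into TbPYK/substrate mixtures, and ADP (130 uM final) was added. Plates sat at room temperature for 45 min prior to Kinase-Glo Plus detection by luminescence.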
CHX counter – affects cycloheximide protein synthesis inhibition readout, counter-screen. cell reporter, cycloheximide protein synthesis inhibition counterscreen. max response, %. actives 12% (n = 300,000). AID 2314; in the data active means max response mostly above about 13%, no sharp cut-off; inactive means mostly below about 14%; further: read at 38.3 µM for the half of the compounds with a filed dose
Shiga toxin inh – blocks Shiga toxin action in Vero cells. Vero cells, Shiga toxin protein synthesis inhibition reporter. inhibition, % at 38.7 µM. actives 9.2% (n = 290,000). AID 2315; in the data active means inhibition mostly above about 28%, no sharp cut-off; inactive means mostly below about 43%
LmPK inhibitor – blocks Leishmania mexicana pyruvate kinase activity. purified LmPK, Kinase-Glo ATP luminescence, 1 h. actives 0.37% (n = 290,000). AID 1721. Potency, µM (highest dose often 57.5 µM), most hits filed as inhibitors
Target sequence (Q27686 whole entry, looked up): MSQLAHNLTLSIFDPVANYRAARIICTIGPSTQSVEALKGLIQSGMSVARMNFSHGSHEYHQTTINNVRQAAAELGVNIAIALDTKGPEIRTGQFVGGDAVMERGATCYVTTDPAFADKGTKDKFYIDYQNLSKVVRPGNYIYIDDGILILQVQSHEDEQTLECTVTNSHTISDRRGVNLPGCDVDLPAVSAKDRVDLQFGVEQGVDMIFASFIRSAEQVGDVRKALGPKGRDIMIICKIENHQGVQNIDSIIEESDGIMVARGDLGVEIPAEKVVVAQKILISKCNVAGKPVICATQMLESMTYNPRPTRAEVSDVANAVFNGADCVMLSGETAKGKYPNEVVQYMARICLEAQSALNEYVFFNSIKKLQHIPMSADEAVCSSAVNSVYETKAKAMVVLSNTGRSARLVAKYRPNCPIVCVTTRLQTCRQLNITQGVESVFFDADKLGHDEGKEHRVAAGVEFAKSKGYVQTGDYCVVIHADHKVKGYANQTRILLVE
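In 50 mM imidazole pH 7.2 with 7 mM MgCl2, LmPK (0.1 nM) turned over PEP (0.5 mM) and ADP (0.1 mM) for 1 h at room temperature. Luciferase read-out of ATP.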
Giardia FBPA inh – Giardia lamblia aldolase inhibition | Potency, µM (titrated, usually from 59.6 µM), usual class: inhibitors | purified Giardia FBPA | actives 0.71% (n = 290,000) | A8B2U2; further: nearly all actives have a fitted effect of over 55% in size
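40 nM FBPA preincubated 10 min at RT with compound (up to 57.5 uM final), then substrate plus GAPDH/TPI/NAD/arsenate coupling and diaphorase/resazurin added. Fluorescence read after 20 min at RT, 525/598 nm.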
Large screens that a line does not name were inactive. Unless noted, the call rests on the fitted dose curve; in most records, active means well fitted curve in the direction sought with a large enough effect; inconclusive means small, poorly fitted or top-dose-only effect, or another doubt; inactive means no such curve, though single readings can be large; an effect the other way counts as inactive or inconclusive.

O=C1c2ccccc2S(=O)(=O)N1CCOc1ccc(F)cc1	CHX counter 20.9
Cc1nc2ccccc2c(=O)n1-c1ccc(Br)cn1	CHX counter 27, Shiga toxin inh 55
CC(C)(C)c1ccc(/C=C/C(=O)Nc2ccncc2)cc1	CHX counter 53, Shiga toxin inh 67
COc1ccc(N(Cc2ccccc2)N=O)cc1	CHX counter 18 (no result: Shiga toxin inh)
CC(C)c1ccc2oc(-c3ccc(NC(=O)c4cc5ccccc5o4)cc3)nc2c1	none (no result: CHX counter, Shiga toxin inh, LmPK inhibitor, Giardia FBPA inh)
CN(C(=O)c1cccc(NC(=O)Cc2ccc(NC(=O)C3CCN(C(=O)C4CCC4)CC3)cc2)c1)C1CC1	none (no result: Sm TGR block, CHX counter, Shiga toxin inh, LmPK inhibitor, Giardia FBPA inh)
COc1ccc(NS(=O)(=O)c2ccc(NC(=S)NC(=O)c3ccc(F)cc3)cc2)nn1	Sm TGR block 45µM
O=C(CSc1nnnn1-c1ccc2c(c1)OCO2)NCc1ccccc1	none
Cc1ccc(CNC(=O)C2CC(c3ccc(C(F)(F)F)cc3)=NO2)o1 (configuration not stated)	none
Cc1ccc(C)c(C(=O)COC(=O)C2CCN(c3ccc(C(F)(F)F)cn3)CC2)c1	none (no result: CHX counter, Shiga toxin inh, LmPK inhibitor, Giardia FBPA inh)
C[C@](N)(C(=O)O)c1ccc(-c2nn[nH]n2)cc1	none (no result: Sm TGR block, TbPYK inhibitor, CHX counter, Shiga toxin inh, LmPK inhibitor)
O=C(CC1C(=O)N(c2ccc(F)cc2)C(=O)N1Cc1ccc2c(c1)OCO2)Nc1ccc(F)cc1 (configuration not stated)	none (no result: CHX counter, Shiga toxin inh, LmPK inhibitor, Giardia FBPA inh)
O=C(COc1ccc2ccc(=O)oc2c1)c1ccccc1	CHX counter 22.8
COC(=O)c1sccc1NC(=O)C1C2C=CC(O2)C1C(=O)O (configuration not stated)	none
O=c1c2ccccc2on1-c1ccccc1	none (no result: Sm TGR block, CHX counter, Shiga toxin inh, LmPK inhibitor, Giardia FBPA inh)
C[C@@H](NC(=O)[C@@H]1Cc2ccccc2CN1)C(=O)NCc1ccco1	Sm TGR block inconclusive (no result: Giardia FBPA inh)
NNC(=O)c1cncc(Br)c1	none
CC(Oc1cc2oc(=O)c3c(c2cc1Cl)CCC3)C(=O)NCCCN1CCCC1=O (configuration not stated)	none (no result: Giardia FBPA inh)
O=C1CC(c2nnc(Cc3ccccc3Cl)o2)CN1c1ccccc1 (configuration not stated)	none (no result: CHX counter, Shiga toxin inh, LmPK inhibitor, Giardia FBPA inh)
O=C(N/N=C1\CC(c2ccccc2)Oc2ccccc21)c1ccccn1 (configuration not stated)	CHX counter 15.4, Shiga toxin inh 50.6
COc1cccc(OCCn2cc(C=O)c3ccccc32)c1	CHX counter 23 (no result: Shiga toxin inh)
Cc1nc2c(-c3ccccc3)c[nH]n2c(=O)c1Cc1ccccc1	CHX counter 62, Shiga toxin inh 121, Giardia FBPA inh inconclusive
COC(=O)[C@H](Cc1ccccc1)NC(=O)c1ccc2ccccc2n1	Shiga toxin inh 41
CCc1nnc(NS(=O)(=O)c2ccc(N/C=C/C(=O)c3ccc(OC)cc3)cc2)s1	CHX counter 51, Shiga toxin inh 86
COc1ccc(C(CNC(=O)CCNS(=O)(=O)c2ccccc2)N2CCOCC2)cc1 (configuration not stated)	none (no result: Sm TGR block, CHX counter, Shiga toxin inh, LmPK inhibitor, Giardia FBPA inh)
CCCCCCCCCCCCCCCC(=O)O[C@@H]1CC(C)=C(\C=C/C(C)=C\C=C/C(C)=C\C=C\C=C(C)\C=C\C=C(C)\C=C\C2=C(C)C[C@@H](OC(=O)CCCCCCCCCCCCCCC)CC2(C)C)C(C)(C)C1	none (no result: Sm TGR block, CHX counter, Shiga toxin inh, LmPK inhibitor, Giardia FBPA inh)
Cc1ccccc1-c1noc(-c2ccccc2F)n1	CHX counter 35.6, Shiga toxin inh 68.0, LmPK inhibitor inconclusive
O=S(=O)(c1ccccc1F)N(Cc1ccco1)Cc1nnc(-c2ccccc2Br)o1	Sm TGR block 16µM
COC(=O)c1ccccc1NC(=O)COc1ccc2c(c1)OCO2	none
Cc1ccc(C(=O)c2cc3ccccc3o2)cc1C	CHX counter 39, Shiga toxin inh 59
O=C(CNS(=O)(=O)c1ccccc1)Nc1ccc2c(c1)OCO2	none
Cc1nnc(SCc2nc3ccccc3s2)n1-c1ccccc1	CHX counter 30, Shiga toxin inh 87
O=S(=O)(Cc1nc2ccccc2s1)c1ccccc1	CHX counter 27.4, Shiga toxin inh 51.9
COc1ccc2c(=O)cc(C(F)(F)C(F)(F)F)oc2c1	none
Cc1cccc(N2C(=O)CC(Sc3ccccc3C(=O)O)C2=O)c1 (configuration not stated)	Sm TGR block 14µM
CN1[C@@H]2CC[C@H]1CC(OC(=O)[C@@H](O)c1ccccc1)C2 (some centres not stated)	none (no result: Sm TGR block, CHX counter, Shiga toxin inh, LmPK inhibitor)
NC(N)=NCCC[C@H](N)C(=O)NCC(=O)N[C@@H](CC(=O)O)C(=O)N[C@@H](CO)C(=O)O	none (no result: Sm TGR block, TbPYK inhibitor, LmPK inhibitor)
CCN(CC)S(=O)(=O)c1cccc(-c2cn3cc(C)ccc3n2)c1	CHX counter 66, Shiga toxin inh 98, Giardia FBPA inh inconclusive
CCOc1ccc(NC(=O)c2sc3nc4c(c(-c5ccc(OC)cc5)c3c2N)C(=O)CC(C)(C)C4)cc1	none (no result: CHX counter, Shiga toxin inh, LmPK inhibitor, Giardia FBPA inh)
O=C(NCCOc1cccc2cccnc12)c1cccs1	Shiga toxin inh 46
